Screens: PubChem, Broad Institute
FadD28 FP inh – M. tuberculosis FadD28 bisubstrate binding inhibition; 360,000 tested, 0.22% active; inhibition, % at 12.5 µM; FadD28 bisubstrate probe binding, fluorescence polarization; in the data active means inhibition above about 8.5%, passing the limit was not always enough
TcdB GH inh – blocks C. difficile toxin B glycohydrolase activity; AID 652162; 350,000 tested, 0.24% active; inhibition, % at 9.99 µM; P18177; TcdB glycohydrolase enzymatic assay, plate reader; in the data active means inhibition above about 10%
Yp Topo-I inh – inhibitors of Yersinia pestis topoisomerase I | activity, % at 10 µM | Y. pestis Topo-I cleavage product accumulation, plate reader | 360,000 tested, 0.064% active; in the data active means activity above about 50%, passing the limit was not always enough
Mtb BioA inh – blocks M. tuberculosis BioA enzyme activity; purified M. tuberculosis BioA enzyme, plate reader; 360,000 tested, 0.096% active; inhibition, % at 9.99 µM; in the data active means inhibition above about 40%
Numbers without * were called inactive; ? = inconclusive; / = not tested or not shown. An excerpt weighted towards active compounds, which were near 0.45% of everything screened.

SMILES | FadD28 FP inh | TcdB GH inh | Yp Topo-I inh | Mtb BioA inh
Cn1c(O)c(/C=N/NC(=O)c2cc3ccccc3cc2O)c2ccccc21 | ? | 1.7 | -13.9 | -2.0
O=C(C[C@H]1C=C[C@H](NC(=O)c2ccncc2)[C@H](CO)O1)NCCc1ccncc1 | / | -0.3 | / | -2.9
O=C1CC(c2ccccc2)=NN1c1nc(-c2ccccc2)cs1 | 1.1 | 0.2 | -20.2 | /
C[C@H]1CN([C@@H](C)CO)S(=O)(=O)c2ccc(C#CC(C)(C)O)cc2O[C@@H]1CN(C)C(=O)CN(C)C | / | -0.2 | / | -0.5
O=C(COC(=O)c1cccc(NS(=O)(=O)c2ccc(F)c(F)c2)c1)NC(=O)NC1CCCCC1 | 31.7* | / | 6.7 | 1.8
CC(=O)N1CC2(C1)[C@@H](c1ccccc1)[C@@H](CO)N2C(=O)Cc1ccccc1 | / | 0.4 | / | /
O=C(Nc1ccc([N+](=O)[O-])cc1)Nc1ccc(OC(F)F)c(Cl)c1 | 12.5* | / | -14.7 | /
Cc1[nH]c2ccccc2c1C(C#N)(C#N)C1C(=O)c2ccccc2C1=O | 17.9* | 1.2 | -23.0 | -1.3
CSc1ncc(Cl)c(C(=O)Nc2nnc(SC/C=C/c3ccccc3)s2)n1 | 15.1* | 0.2 | 4.4 | 1.5
CC(=O)c1ccc(OCc2cc(C(=O)N3CC[C@@H]4CCCC[C@H]4C3)no2)cc1 | -3.1 | -0.1 | 36.3 | 2.9
O=Nc1c(O)ccc2cc(S(=O)(=O)O)ccc12 | -2.1 | / | 1.5 | -2.2
COc1ccc(NC(=O)Nc2ccc3c(c2)CC(=O)N([C@H](C)CO)C[C@@H](C)[C@H](CN(C)C(=O)Nc2c(C)noc2C)O3)cc1 | / | / | / | -1.2
O=C(c1cc2c(s1)CCCC2)N1CCN(S(=O)(=O)c2ccccc2C(F)(F)F)CC1 | -10.2 | / | 57.8* | /
O=C(C[C@H]1C[C@H]2c3cc(NC(=O)c4cccnc4)ccc3O[C@H]2[C@@H](CO)O1)NCc1cc(F)ccc1F | / | -1.1 | / | 2.8
CCNC(=O)C[C@@H]1CC[C@@H]2[C@@H](COc3ccc(NC(=O)Nc4ccccc4Cl)cc3C(=O)N2C)O1 | / | 0.7 | / | 0.7
Cc1nn2cc(-c3cccc(Cl)c3)cnc2c1Cl | 0.9 | 0.4 | 9.2 | 1.0
COc1ccc(NC(=O)Nc2ccc3c(c2)[C@H]2C[C@@H](CC(=O)NC4CCCC4)O[C@@H](CO)[C@H]2O3)cc1 | / | 0.2 | / | -2.4
O=C(O)COc1ccccc1/C=N/Nc1ccc(S(=O)(=O)Nc2ccc(Cl)cc2)cc1[N+](=O)[O-] | 1.6 | 0.5 | 4.1 | /
O=C1CC(=O)N(Cc2ccco2)C(=O)N1 | 4.3 | / | -9.6 | -2.8
Cc1nc2ccccc2n1CCC(=O)O | -2.0 | / | 8.8 | 0.3
CC(C)NC(=O)N(C)C[C@@H]1OCCCC[C@H](C)Oc2ccc(N(C)C)cc2C(=O)N([C@@H](C)CO)C[C@H]1C | / | -23.3 | / | -0.3
CN1CCN(C(=O)C[C@H]2CC[C@H](NC(=O)Cc3ccccn3)[C@H](CO)O2)CC1 | / | -0.7 | / | -1.7
COCCn1c(C)cc(/C=N/NC(=O)c2cc3ccccc3cc2O)c1C | 10.9* | / | -10.9 | /
NC(=O)NN=C1CC2CC1C1C=CCC21 (configuration not stated) | -2.0 | 13.6* | -3.4 | /
C=CCSC1=Nc2cc(OC)c(OC)cc2C2=NC(=O)CN12 | -0.7 | 2.4 | 6.8 | 2.9
SMILES | FadD28 FP inh | TcdB GH inh | Yp Topo-I inh | Mtb BioA inh
CCCCCCCCO | -0.5 | 0.0 | 5.9 | 0.0
COc1cc2c3cc1Oc1cc(ccc1O)C[C@@H]1c4c(cc(OC)c(O)c4Oc4ccc(cc4)C[C@H]3N(C)CC2)CCN1C | -1.8 | -9.3 | -1.4 | 0.7
CCCNC(=O)C1(C)CCCN(C(=O)c2ccccc2OC(F)(F)F)C1 (configuration not stated) | 0.5 | 12.0* | -2.0 | -0.4
COCCN(C[C@H]1[C@H](c2ccccc2)[C@H](CO)N1C(C)=O)C(=O)c1ccncc1 | / | -0.9 | / | -5.8
CCN(CC)c1ccc(/C=C2/C(=O)c3ccc(C(=O)O)cc3C2=O)cc1 | 18.0* | 2.3 | -14.3 | /
CCCNC(=O)Nc1ccc2c(c1)C(=O)N(C)C[C@@H](OC)[C@@H](C)CN(CCC)[C@@H](C)CO2 | / | -1.3 | / | 3.3
O=C1C(=O)C(Cl)=C(Cl)C(Cl)=C1Cl | 11.1* | / | / | -0.6
CCCCCCCCCCCCCCCC[N+](C)(C)C | 23.9* | 2.1 | -8.0 | 19.9
COc1ccc(-c2ccc(CCC(=O)O)n2-c2ccccc2OC)cc1 | -1.0 | -1.1 | -18.6 | -1.5
COc1ccccc1NS(=O)(=O)c1ccc(N/N=C/c2ccccc2OCC(=O)O)c([N+](=O)[O-])c1 | 18.9* | 1.3 | 14.2 | -0.1
Cc1cccc(C)c1OCc1cc(C(=O)N2CCC(C3CCCCC3)C2)no1 (configuration not stated) | 1.1 | -0.6 | 55.0* | -2.0
Cc1onc(-c2ccccc2)c1C(=O)NCc1ccco1 | 0.3 | / | 6.9 | -0.6
O=C(Nc1ccc(NC(=O)c2cc([N+](=O)[O-])ccc2N2CCOCC2)cc1)c1cccs1 | 12.1* | 0.6 | -8.0 | -2.1
O=S(=O)(N[C@H]1CC[C@H](CCn2cc(-c3ccccn3)nn2)O[C@@H]1CO)c1cccc(F)c1 | / | -0.2 | / | -1.6
CN1CCN(C(=O)C[C@@H]2CC[C@@H]3[C@H](COC[C@H](O)CN3C(=O)C3CCCC3)O2)CC1 | / | -0.9 | / | -2.6
CCOC(=O)CSc1nc2ccccc2c(=O)n1CC1CCCC1 | -1.0 | / | 58.3* | 0.4
C[C@@H]1CN([C@H](C)CO)C(=O)c2cc(NS(=O)(=O)c3ccccc3)ccc2O[C@@H](C)CCCCO[C@H]1CN(C)Cc1ccc2c(c1)OCO2 | / | 0.6 | / | 0.8
COCC(=O)N1[C@H](CO)[C@H]2c3ccccc3N(C(=O)c3ccncc3)C[C@H]21 | / | 0.5 | / | 2.6
Cc1ccc(S(=O)(=O)N(C)C[C@H]2Oc3ccc(NC(=O)CCC(F)(F)F)cc3CC(=O)N([C@@H](C)CO)C[C@H]2C)cc1 | / | -0.1 | / | 0.8
CCCCCC[N+](C)(C)CCSSCC[N+](C)(C)CCCCCC | -0.4 | 0.1 | 8.1 | -1.8
CC(=O)Nc1ccc(OC(=O)Oc2ccc(NC(C)=O)cc2)cc1 | 0.2 | 11.2* | -4.0 | -1.1
Cc1nc2ccccc2n2c(O)c(CC(=O)O)cc12 | 13.9* | / | -10.0 | -15.1
CO[C@H]1CN(C)C(=O)c2ccc(NS(=O)(=O)c3cn(C)cn3)cc2OC[C@@H](C)N(Cc2cccc(F)c2)C[C@H]1C | / | -1.3 | / | -0.3
CCSc1nnc(NC(=O)C2CC2c2ccccc2)s1 (configuration not stated) | -0.6 | 12.0* | -0.2 | /
FC(F)(F)c1cc(Cl)c2nc(-c3ccc(Cl)cc3)c(Cc3ccsc3)n2c1 | / | 0.7 | / | /
C[C@H]1CCCCO[C@@H](CN(C)S(=O)(=O)c2cn(C)cn2)[C@@H](C)CN([C@@H](C)CO)C(=O)c2cc(NC(=O)C3CCCCC3)ccc2O1 | / | 0.2 | / | 2.0
CN1C(=O)c2cc(NC(=O)Nc3ccccc3Cl)ccc2OC[C@H]2O[C@@H](CC(=O)NCCCN3CCOCC3)CC[C@H]21 | / | 10.5* | / | 1.6
Clc1cccc(CSc2nnc(-c3sccc3-n3cccc3)o2)c1 | -1.5 | / | 57.8* | -1.3
Cc1ccccc1S(=O)(=O)c1c(C)cc(C)n(C(C)C)c1=O | 0.1 | / | -4.8 | -1.5
O=C(CCNC(=O)c1ccccc1Cl)N/N=C\c1ccc(O)cc1 | -1.1 | 15.1* | 4.1 | 3.6
